Screening results: PubChem BioAssay, several laboratories
Hits are enriched below; roughly 4.7% of the tested compounds scored in any of these assays.
tim10-1 inh – growth inhibitors of tim10-1 mutant yeast, primary screen, luminescence, uHTS; S. cerevisiae tim10-1 ts strain growth, BacTiter-Glo, 24 h; inhibition, % at 20 µM; 330,000 compounds, 2.2% hits; AID 463190, 2010;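 active = inhibition of at least 40%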;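 note: mutant grown at 25 °C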
SKKanGAS inh – S. pyogenes SKKanGAS growth inhibitors in kanamycin, primary screen, streptokinase expression inhibitor project, SKKanGAS strain, BacTiter-Glo luminescence; 6 h; inhibition, % at 7.5 µM; 300,000 compounds, 1.3% hits; AID 1662, 2009;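 active = mean replicate score, as percent of positive control median, at least 50; inconclusive = mean below 50 but one replicate at or above 50; inactive = mean and every replicate below 50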;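 note: strain carries kanamycin resistance gene driven by streptokinase promoter and grows in 40 µg/ml kanamycin; loss of luminescence reflects streptokinase promoter inhibition or plain growth inhibition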
PfHsp90 set2 – growth inhibition of PfHsp90-expressing yeast, primary screen, antimalarial PfHsp90 inhibitor project, S. cerevisiae, BacTiter-Glo luminescence, single point, set 2; 310,000 compounds, 0.32% hits; BacTiter-Glo ATP, 48 h; yeast lacking PDR1 and PDR3 efflux regulators; inhibition, % at 9.4 µM; AID 504621, 2011;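 active = every replicate shows inhibition above about 80%, whatever the replicate mean, limit read from the data; inconclusive = mean inhibition reaches the set limit but some replicate falls short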
tim23-1 inh – growth inhibitors of tim23-1 mutant yeast, primary screen, luminescence, uHTS | S. cerevisiae tim23-1 growth, BacTiter-Glo luminescence, 24 h | inhibition, % at 20 µM | 330,000 compounds, 1.3% hits | AID 463212, 2010;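 active = growth inhibition of the mutant yeast at or above 50%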;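 note: temperature-sensitive mutant grown at 25 °C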
EBI2 antag – EBI2 receptor antagonists, beta-arrestin recruitment, primary screen, cell-based, luminescence, 7a,25-OHC stimulation, uHTS. G-protein coupled receptor 183 (Homo sapiens), P32249. 7a,25-OHC stimulated. inhibition, % at 5 µM. 360,000 compounds, 0.81% hits. AID 651636, 2012; in the data active = inhibition above about 38%;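 note: enzyme fragment complementation signal reports receptor beta-arrestin coupling in cells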
Target sequence (P32249 whole entry, looked up, the tested form may be a part): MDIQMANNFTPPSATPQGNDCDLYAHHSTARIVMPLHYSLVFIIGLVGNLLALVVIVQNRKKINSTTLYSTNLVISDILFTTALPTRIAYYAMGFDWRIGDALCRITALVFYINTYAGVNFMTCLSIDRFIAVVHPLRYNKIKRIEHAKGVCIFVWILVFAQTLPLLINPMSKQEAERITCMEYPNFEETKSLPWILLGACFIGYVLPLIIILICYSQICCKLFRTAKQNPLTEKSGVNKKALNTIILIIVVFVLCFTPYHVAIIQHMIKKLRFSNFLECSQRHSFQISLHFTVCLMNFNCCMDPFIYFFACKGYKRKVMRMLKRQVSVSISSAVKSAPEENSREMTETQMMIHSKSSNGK
TIM10 inh – growth inhibitors of isogenic TIM10 control yeast, primary screen, counter-screen for tim10-1 yeast inhibitor project, luminescence, uHTS; S. cerevisiae TIM10 strain growth, BacTiter-Glo luminescence, 24 h; inhibition, % at 10 µM; 330,000 compounds, 1.4% hits;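 active = inhibition of 40% or more at the single tested concentration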;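 note: wild-type TIM10 isogenic control strain grown at permissive 25 °C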
Large screens that a line does not name were inactive.

CCOC(=O)c1c(-c2ccc(C)o2)csc1NC(=O)COC(=O)c1ccc(NC(N)=O)cc1	SKKanGAS inh 68
CC(C)CC1C(=O)N(Cc2cn(CCC3OCCO3)nn2)CCS(=O)(=O)N1Cc1ccc(-c2cccc(N(C)C)c2)cc1 (stereo not drawn)	none (no result: tim10-1 inh, SKKanGAS inh, PfHsp90 set2, tim23-1 inh, TIM10 inh)
CCN(CC)S(=O)(=O)c1ccc2c(c1)C(=NO)c1cc(S(=O)(=O)N(CC)CC)ccc1-2	EBI2 antag 50
CCCOC(=O)c1ccc(Oc2c(-c3ccc(OC)cc3O)n[nH]c2C)cc1	SKKanGAS inh 61.2
CC(=O)Nc1ccc(C#Cc2ccc(NC(C)=O)cc2)cc1	SKKanGAS inh 84.5
O=[N+]([O-])c1cc(Cl)cc(/C=N/Nc2nc3ccccc3s2)c1O	SKKanGAS inh 82.3
c1ccc2c(Nc3nc4c(s3)CCCC4)cccc2c1	SKKanGAS inh 57.5 (no result: PfHsp90 set2)
S=c1[nH]nc(-c2cccs2)n1/N=C/c1c(Cl)cccc1Cl	SKKanGAS inh 63
CCCCN1C(C)=CC(=C2C(=O)c3ccccc3C2=O)C=C1C	none
COc1ccc(/C=C2\Sc3ccc(C(=O)N4CCc5ccccc5C4)cc3N(C)C2=O)cc1	SKKanGAS inh 102.9 (no result: PfHsp90 set2, EBI2 antag)
CCC(C)Nc1cc(C)c(C#N)c2nc3ccccc3n12 (stereo not drawn)	none
O=C(Nc1ccon1)Nc1ccc(Cl)cc1Cl	none
COc1cc(OC)cc(-c2nnc(NC(=O)c3ccc4c(c3)OCCO4)o2)c1	SKKanGAS inh 109
CCCN(CCC)c1nc(-c2ccccn2)nc2ccccc12	SKKanGAS inh 97.3
O=S(=O)(c1ccc(Oc2ccc(S(=O)(=O)N(CCO)CCO)cc2)cc1)N(CCO)CCO	none
CCCCCCCCCCCCCC(=O)NO	PfHsp90 set2 107 (no result: tim10-1 inh, SKKanGAS inh, tim23-1 inh, TIM10 inh)
COc1ccc(CNc2nc3c(c(=O)n(Cc4ccc(Br)cc4)c(=O)n3C)n2C)cc1	SKKanGAS inh 54.5
O=C(N[C@H](CO)[C@H](O)c1ccc([N+](=O)[O-])cc1)C(Cl)Cl	SKKanGAS inh 100.9
O=C(CCNC(=O)C1CCN(S(=O)(=O)c2ccc(F)cc2)CC1)Nc1ccccc1	none
Nc1nc(-c2ccccn2)nc(N)c1Cc1ccccc1F	SKKanGAS inh 79
Cc1c(C(=O)OCC(=O)Nc2cccc(S(N)(=O)=O)c2)oc2c1ccc1ccccc12	SKKanGAS inh 65.8
COc1ccccc1S(=O)(=O)Nc1cc(C)nn1-c1ccc(C)cc1	none
C=CCc1cc(/C=C2/NC(=O)N(CC)C2=O)cc(OCC)c1OCc1ccc(C(=O)O)cc1	SKKanGAS inh 61
CC(C)(C)c1cc[n+](C2=C([O-])c3ccccc3C(=O)/C2=N\S(=O)(=O)c2ccccc2)cc1	SKKanGAS inh 86 (no result: PfHsp90 set2)
O=c1c2ccccc2sn1-c1cc(S(=O)(=O)N2CCOCC2)ccc1N1CCCC1	SKKanGAS inh 85.5
CCCC[n+]1ccn(C2=C([O-])c3ccccc3C(=O)/C2=N\S(=O)(=O)c2ccccc2)c1	SKKanGAS inh 59
O=C(CCc1ccccc1)NNC(=O)c1ccc(Cl)cc1	none
Nc1nc(SCn2nnc3ccccc3c2=O)n[nH]1	none
O=C(CSc1cn[nH]n1)Nc1ccccc1C(=O)O	none
CN(C)S(=O)(=O)c1ccc(-c2csc(N/N=C/c3ccc(O)cc3)n2)cc1	SKKanGAS inh 65
O=[N+]([O-])c1c(Nc2cccc(O)c2)cc(Cl)c2nonc12	SKKanGAS inh inconclusive, EBI2 antag 92.8
Cc1cc(C)n(Cc2ccc(NC(=O)c3ccc(COc4ccccc4Br)cc3)cc2)n1	none
CN(C)c1ccc(NC(=S)c2ccc3ccccc3n2)cc1	none
CCCOC(=O)c1ccc(Oc2cn[nH]c2-c2ccc(O)cc2O)cc1	SKKanGAS inh 75.9
Cc1ccc2nc(C(C)(C)C)c(Cc3cccc(F)c3)n2c1	none (no result: tim10-1 inh, SKKanGAS inh, PfHsp90 set2, tim23-1 inh, TIM10 inh)
Cc1cccc(NC(=S)N2CCC(C(=O)c3ccc(F)cc3)CC2)c1C	none
Cc1ccc2oc(=O)c3cc(C(=O)NCCCN4CCCCCC4)sc3c2c1	none
CCCC(=O)NC(c1ccc2c(c1)OCO2)c1cc(Cl)c2cccnc2c1O (stereo not drawn)	SKKanGAS inh 62, PfHsp90 set2 99
O=C(Nc1ccc(C(=O)N2CCCCC2)cc1)C1=CSCCO1	none
Cc1cc(C)c2[nH]c(O)c(N=Nc3ccc(C(=O)O)cc3)c2c1	SKKanGAS inh 74
O=C(COc1ccccc1)NNC(=S)NC(=O)c1ccccc1	SKKanGAS inh 74.9
CCOC(=O)CSc1nnc(-c2ccc(OC)cc2OC)o1	none
O=C(NNC(=S)NC(=O)c1cccnc1)c1ccc(Cl)cc1	SKKanGAS inh 51.9
COc1ccccc1NS(=O)(=O)c1cc(C(=O)NCC2CCCO2)ccc1C (stereo not drawn)	none
CCCCC[n+]1ccn(C2=C([O-])c3ccccc3C(=O)/C2=N\S(=O)(=O)c2ccccc2)c1	SKKanGAS inh 74
O=C1/C(=N\S(=O)(=O)c2cccs2)C([n+]2ccc(CCCc3ccccc3)cc2)=C([O-])c2ccccc21	SKKanGAS inh 110 (no result: PfHsp90 set2)
Cc1cccc(/C=C/C(=O)c2cc(Br)ccc(=O)c2O)c1	SKKanGAS inh 90
Cc1nn(C(C)C(=O)NCCCN2CCCC2)c(=O)c2nn(-c3ccccc3)c(C)c12 (stereo not drawn)	none
Clc1ccc(C2[C@H]3CN(Cc4cccnc4)[C@H](c4ccccc4)C34CC2(c2cccnc2)C4)cn1 (stereo partly drawn)	none
COc1ccccc1NS(=O)(=O)c1cc(NC(=S)NCC2CCCO2)ccc1C (stereo not drawn)	SKKanGAS inh 55.5
COc1cccc(-c2nnc(NC(=O)c3ccc4ncsc4c3)o2)c1	SKKanGAS inh 69
Cc1ccc(Cl)cc1NC(=O)c1cc2ccccc2cc1O	SKKanGAS inh 97
COC(=O)[C@@]12C[C@@H](CC(=O)N3CCN(C(=O)c4ccco4)CC3)C(=O)N(CCc3ccc(OC)c(OC)c3)C1=CCC(C)(C)C2	none (no result: tim10-1 inh, SKKanGAS inh, PfHsp90 set2, tim23-1 inh, TIM10 inh)
Cc1c(Nc2cc(Cl)c3nonc3c2[N+](=O)[O-])c(=O)n(-c2ccccc2)n1C	EBI2 antag 60.9 (no result: SKKanGAS inh)
Cc1cccc(COCC(Cc2ccccc2)N2CCN(C(=O)c3ccc(Cl)c(Cl)c3)CCC2=O)c1 (stereo not drawn)	none
COc1ccc(CNC(=O)COC(=O)CN2C(=O)C3CCCCC3C2=O)cc1 (stereo not drawn)	none (no result: tim10-1 inh, SKKanGAS inh, PfHsp90 set2, tim23-1 inh, TIM10 inh)
CN1C(=O)C(N=Nc2ccc([N+](=O)[O-])cc2)SC1=S (stereo not drawn)	PfHsp90 set2 114 (no result: tim10-1 inh, SKKanGAS inh, tim23-1 inh, TIM10 inh)
COc1ccc2[nH]cc(CCNC(=O)c3ccco3)c2c1	none (no result: SKKanGAS inh)
